# For some assays here: Measured potencies and affinities stand elsewhere.
# Assays:
# Set-up in all cases: scale not given: direction of the effect not stated beside the values
# [1] = molecular target: Protein translocase subunit SecA (Escherichia coli (strain K12)) (UniProt P10408); assay: Assay to Identify E. coli SecA ATPase Inhibitors; format: functional; settings: 30 µM
# [2] = molecular target: T1, Ubiquitin-activating enzyme e1, putative (Leishmania donovani (strain BPK282A1)) (UniProt E9BSI1); assay: Leishmania donovani Ubiquitin Activating Enzyme (LdE1); format: functional; settings: 30 µM
# T1 sequence (whole entry): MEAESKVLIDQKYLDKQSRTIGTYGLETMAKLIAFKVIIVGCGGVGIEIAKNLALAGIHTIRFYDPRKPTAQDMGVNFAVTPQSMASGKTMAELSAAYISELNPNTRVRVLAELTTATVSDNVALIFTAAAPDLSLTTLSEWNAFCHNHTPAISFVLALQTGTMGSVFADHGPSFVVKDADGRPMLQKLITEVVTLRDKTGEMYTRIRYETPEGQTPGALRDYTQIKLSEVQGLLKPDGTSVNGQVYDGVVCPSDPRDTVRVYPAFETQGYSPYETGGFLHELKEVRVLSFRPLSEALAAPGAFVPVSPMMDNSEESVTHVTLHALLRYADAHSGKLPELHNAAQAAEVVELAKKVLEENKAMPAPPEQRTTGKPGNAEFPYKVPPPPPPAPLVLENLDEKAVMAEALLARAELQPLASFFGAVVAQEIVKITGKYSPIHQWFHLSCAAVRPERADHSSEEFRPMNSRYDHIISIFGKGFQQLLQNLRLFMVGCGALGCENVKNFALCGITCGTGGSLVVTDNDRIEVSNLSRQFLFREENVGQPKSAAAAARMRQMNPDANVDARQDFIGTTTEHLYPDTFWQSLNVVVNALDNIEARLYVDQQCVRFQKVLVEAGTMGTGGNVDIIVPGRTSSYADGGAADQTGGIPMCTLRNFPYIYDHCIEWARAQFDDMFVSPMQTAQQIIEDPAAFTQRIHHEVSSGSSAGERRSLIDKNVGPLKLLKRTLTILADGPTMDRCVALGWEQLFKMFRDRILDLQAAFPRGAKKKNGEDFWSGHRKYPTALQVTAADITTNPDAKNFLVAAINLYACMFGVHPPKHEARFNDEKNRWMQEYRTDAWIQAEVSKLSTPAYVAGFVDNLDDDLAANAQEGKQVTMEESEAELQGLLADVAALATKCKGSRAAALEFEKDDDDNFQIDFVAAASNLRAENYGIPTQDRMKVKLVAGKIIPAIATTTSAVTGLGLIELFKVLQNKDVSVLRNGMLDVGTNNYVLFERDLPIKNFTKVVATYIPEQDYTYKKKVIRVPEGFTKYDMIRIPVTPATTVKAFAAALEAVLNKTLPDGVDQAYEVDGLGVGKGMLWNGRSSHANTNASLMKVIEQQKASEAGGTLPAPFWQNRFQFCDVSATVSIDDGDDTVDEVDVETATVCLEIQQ
# [3] = molecular target: AMP-activated protein kinase, AMPK (Homo sapiens) (UniProt P54646+O43741+P54619+Q9UGJ0+Q9Y478+Q13131+Q9UGI9); assay: AMP-dependent Kinase enzyme assay. An in vitro enzyme assay that detects ADP turnover that is directly proportional to AMPK activity. This uses naive AMPK that is activated during the assay with MK-8722; format: functional; settings: 30 µM
# [4] = molecular target: Sialic acid-binding Ig-like lectin 9 (Homo sapiens) (UniProt Q9Y336); assay: Hs-Siglec9 ALPHAscreen SOP 20170721; settings: 10 µM
# Trypanosoma cruzi = assay: Trypanosoma cruzi phosphomannomutase and mannose-1-phosphate guanylyltransferase assay; format: functional; settings: 10 µM
# [5] = molecular target: T2, Arginase-2, mitochondrial (Homo sapiens) (UniProt P78540); assay: in vitro enzyme assay to detect the production of urea directly proportional to the activity of Arginase II; format: functional; settings: 33.3 µM; also: in the data most compounds retested in dose-response had high values
# T2 sequence (whole entry): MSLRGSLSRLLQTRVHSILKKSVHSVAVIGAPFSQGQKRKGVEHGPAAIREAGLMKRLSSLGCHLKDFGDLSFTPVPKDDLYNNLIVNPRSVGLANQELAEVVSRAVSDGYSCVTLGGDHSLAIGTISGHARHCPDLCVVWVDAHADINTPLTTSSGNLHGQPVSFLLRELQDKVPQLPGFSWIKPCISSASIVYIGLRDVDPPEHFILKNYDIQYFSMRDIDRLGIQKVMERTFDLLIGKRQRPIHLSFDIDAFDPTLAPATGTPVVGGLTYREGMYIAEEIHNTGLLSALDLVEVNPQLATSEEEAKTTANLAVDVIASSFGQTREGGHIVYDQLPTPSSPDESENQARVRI
# [6] = molecular target: T3, Proteasome subunit beta (Trypanosoma cruzi) (UniProt O96673); assay: Trypanosoma cruzi proteasome chymotrypsin-like activity (TcProtChymo) assay.; also: in the data most compounds retested in dose-response had high values; format: functional; settings: 9.37 µM
# T3 sequence (whole entry): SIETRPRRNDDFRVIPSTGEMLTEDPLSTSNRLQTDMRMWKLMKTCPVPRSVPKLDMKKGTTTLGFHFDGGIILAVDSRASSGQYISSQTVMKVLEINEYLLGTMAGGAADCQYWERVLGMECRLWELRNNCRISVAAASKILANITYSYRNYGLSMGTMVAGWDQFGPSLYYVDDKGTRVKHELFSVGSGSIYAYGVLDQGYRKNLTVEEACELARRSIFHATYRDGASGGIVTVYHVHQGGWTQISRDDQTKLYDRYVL
# Homo sapiens = organism: Homo sapiens; assay: To identify inhibition of the IFN signalling (Jak-Stat) pathway via expression of an eGFP reporter gene under the control of an IFN-stimulated response element (ISRE) containing MxA promoter.; format: functional; settings: 30 µM
# [7] = molecular target: T4, Tyrosyl-tRNA synthetase, putative (Trypanosoma cruzi (strain CL Brener)) (UniProt Q4DSP6); assay: Trypanosoma cruzi tyrosyl tRNA synthetase (TcYRS) _High Tyrosine SOP; format: functional; settings: 30 µM; also: in the data most compounds retested in dose-response had high values
# T4 sequence (whole entry): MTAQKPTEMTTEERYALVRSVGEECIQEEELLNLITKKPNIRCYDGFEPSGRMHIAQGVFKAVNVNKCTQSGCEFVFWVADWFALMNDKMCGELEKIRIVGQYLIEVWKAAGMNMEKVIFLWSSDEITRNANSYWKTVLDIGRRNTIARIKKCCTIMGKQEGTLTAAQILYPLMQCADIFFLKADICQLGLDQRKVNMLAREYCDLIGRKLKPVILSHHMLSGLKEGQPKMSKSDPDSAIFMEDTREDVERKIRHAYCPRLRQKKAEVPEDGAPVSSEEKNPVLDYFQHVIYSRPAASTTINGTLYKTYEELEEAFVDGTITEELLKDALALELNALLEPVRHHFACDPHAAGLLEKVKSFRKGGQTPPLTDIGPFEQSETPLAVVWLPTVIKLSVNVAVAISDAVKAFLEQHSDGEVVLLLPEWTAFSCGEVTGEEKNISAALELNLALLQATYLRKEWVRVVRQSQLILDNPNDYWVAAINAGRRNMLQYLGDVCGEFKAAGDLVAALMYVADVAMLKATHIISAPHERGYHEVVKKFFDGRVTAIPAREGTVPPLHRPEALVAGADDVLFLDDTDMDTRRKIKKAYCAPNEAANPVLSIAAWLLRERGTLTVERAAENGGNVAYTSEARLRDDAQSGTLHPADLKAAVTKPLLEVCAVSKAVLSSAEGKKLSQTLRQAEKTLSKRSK
# [8] = molecular target: T4, Tyrosyl-tRNA synthetase, putative (Trypanosoma cruzi (strain CL Brener)); assay: Trypanosoma cruzi tyrosyl tRNA synthetase (TcYRS) SOP; format: functional; settings: 30 µM
# [9] = molecular target: Chromo domain-containing protein 1 (Saccharomyces cerevisiae (strain ATCC 204508 / S288c) (Baker's yeast)) (UniProt P32657); assay: ScCHD-1 Enzyme Inhibition Assay; format: functional; settings: 30 µM; also: in the data most compounds retested in dose-response had high values
# Chain of Chromo domain-containing protein 1 (Saccharomyces cerevisiae (strain ATCC 204508 / S288c) (Baker's yeast)) (P32657 whole entry, the tested form may be a part): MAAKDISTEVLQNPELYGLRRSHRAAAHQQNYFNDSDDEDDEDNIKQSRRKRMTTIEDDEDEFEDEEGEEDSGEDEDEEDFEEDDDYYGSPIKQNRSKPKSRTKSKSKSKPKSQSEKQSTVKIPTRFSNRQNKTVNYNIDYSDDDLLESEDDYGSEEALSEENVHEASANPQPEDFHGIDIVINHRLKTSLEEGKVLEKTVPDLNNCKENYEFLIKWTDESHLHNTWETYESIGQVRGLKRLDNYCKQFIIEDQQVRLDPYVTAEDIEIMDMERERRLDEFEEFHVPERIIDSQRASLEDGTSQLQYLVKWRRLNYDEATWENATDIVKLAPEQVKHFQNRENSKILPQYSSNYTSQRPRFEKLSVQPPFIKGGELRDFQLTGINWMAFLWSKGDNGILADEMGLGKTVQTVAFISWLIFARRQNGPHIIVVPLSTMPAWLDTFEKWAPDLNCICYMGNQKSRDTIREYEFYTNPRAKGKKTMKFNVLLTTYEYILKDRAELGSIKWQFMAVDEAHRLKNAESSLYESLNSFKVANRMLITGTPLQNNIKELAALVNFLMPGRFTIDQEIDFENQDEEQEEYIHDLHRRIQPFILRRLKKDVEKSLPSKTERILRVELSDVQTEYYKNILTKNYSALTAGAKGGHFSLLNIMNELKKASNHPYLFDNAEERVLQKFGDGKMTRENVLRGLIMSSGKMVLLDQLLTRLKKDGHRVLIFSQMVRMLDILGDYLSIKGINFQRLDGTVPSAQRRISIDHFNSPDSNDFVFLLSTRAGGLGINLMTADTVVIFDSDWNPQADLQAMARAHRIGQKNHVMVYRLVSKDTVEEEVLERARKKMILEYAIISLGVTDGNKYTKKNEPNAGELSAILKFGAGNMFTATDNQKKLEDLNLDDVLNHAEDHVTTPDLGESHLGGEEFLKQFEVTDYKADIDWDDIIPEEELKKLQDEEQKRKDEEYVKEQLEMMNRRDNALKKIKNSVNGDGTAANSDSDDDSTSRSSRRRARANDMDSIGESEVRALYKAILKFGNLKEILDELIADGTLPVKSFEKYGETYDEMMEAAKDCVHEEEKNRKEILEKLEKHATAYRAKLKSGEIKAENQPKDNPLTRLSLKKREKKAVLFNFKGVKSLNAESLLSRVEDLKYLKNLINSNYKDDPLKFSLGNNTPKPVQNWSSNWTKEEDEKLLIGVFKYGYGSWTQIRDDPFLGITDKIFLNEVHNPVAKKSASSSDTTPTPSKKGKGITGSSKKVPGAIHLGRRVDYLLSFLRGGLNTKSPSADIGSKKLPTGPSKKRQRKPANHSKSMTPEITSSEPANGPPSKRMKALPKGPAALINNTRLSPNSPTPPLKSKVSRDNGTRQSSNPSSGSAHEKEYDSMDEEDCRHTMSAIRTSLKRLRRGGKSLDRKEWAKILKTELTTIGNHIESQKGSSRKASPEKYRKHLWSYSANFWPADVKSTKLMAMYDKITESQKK
# Chain of Protein translocase subunit SecA (Escherichia coli (strain K12)) (P10408 whole entry): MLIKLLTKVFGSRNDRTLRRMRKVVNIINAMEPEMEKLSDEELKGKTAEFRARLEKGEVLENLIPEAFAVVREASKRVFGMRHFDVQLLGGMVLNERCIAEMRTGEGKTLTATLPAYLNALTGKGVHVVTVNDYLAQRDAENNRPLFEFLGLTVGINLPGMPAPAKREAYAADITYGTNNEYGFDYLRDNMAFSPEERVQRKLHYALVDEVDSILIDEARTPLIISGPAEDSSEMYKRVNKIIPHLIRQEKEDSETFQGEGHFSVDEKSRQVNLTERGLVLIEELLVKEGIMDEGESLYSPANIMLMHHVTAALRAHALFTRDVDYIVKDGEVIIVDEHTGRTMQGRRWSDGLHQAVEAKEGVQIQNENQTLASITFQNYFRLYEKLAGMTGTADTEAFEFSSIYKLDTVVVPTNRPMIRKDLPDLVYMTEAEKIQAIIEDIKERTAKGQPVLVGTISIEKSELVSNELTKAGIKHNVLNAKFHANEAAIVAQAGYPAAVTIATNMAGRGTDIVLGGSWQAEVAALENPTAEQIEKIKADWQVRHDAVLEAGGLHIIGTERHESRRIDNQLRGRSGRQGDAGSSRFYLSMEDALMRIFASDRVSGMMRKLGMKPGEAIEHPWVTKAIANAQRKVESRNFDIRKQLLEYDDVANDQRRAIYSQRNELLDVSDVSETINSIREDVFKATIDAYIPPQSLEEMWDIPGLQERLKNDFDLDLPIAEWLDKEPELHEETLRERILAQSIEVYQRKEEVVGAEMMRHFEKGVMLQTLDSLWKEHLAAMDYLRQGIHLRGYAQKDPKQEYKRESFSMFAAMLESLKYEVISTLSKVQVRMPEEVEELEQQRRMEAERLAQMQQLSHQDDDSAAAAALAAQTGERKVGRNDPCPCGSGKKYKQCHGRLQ
# Chain of Sialic acid-binding Ig-like lectin 9 (Homo sapiens) (Q9Y336 whole entry): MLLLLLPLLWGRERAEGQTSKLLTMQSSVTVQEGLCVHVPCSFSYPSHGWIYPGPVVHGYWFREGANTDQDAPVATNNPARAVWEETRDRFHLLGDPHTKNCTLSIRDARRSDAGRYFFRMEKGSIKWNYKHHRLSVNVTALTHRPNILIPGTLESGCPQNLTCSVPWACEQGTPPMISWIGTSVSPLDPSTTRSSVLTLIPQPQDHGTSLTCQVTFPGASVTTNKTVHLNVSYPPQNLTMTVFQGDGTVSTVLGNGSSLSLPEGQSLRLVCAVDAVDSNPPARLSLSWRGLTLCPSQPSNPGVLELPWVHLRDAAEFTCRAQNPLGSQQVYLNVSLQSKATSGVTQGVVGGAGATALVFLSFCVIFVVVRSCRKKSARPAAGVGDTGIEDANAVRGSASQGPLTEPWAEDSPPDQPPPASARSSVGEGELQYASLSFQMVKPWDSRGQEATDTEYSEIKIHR
Compound,Percent Effect [1] [%],Percent Effect [2] [%],Percent Effect [3] [%],Percent Effect [4] [%],Percent Effect (Trypanosoma cruzi) [%],Percent Effect [5] [%],Percent Effect [6] [%],Percent Effect (Homo sapiens) [%],Percent Effect [7] [%],Percent Effect [8] [%],Percent Effect [9] [%]
COc1ccc(OCCc2sc(C3(O)CCCNCC3)nc2C)cc1 (stereo not given),-5.55,6.76,2.86,1.72,0.198,-6.73,13.6,21,-3.23,9.09,-24.4
CCNC(=O)[C@@H]1C[C@@H](NC(=O)Cc2ccccn2)CN1CCCSC,-5.92,0,1.44,-0.868,-4.37,-1.2,6.42,5.01,0,-3.7,0.131
Cc1ccoc1C(=O)NC1CCN(Cc2cccc3c2OCCO3)CC1,-5.22,16.5,-78.8,6.72,3.38,-5.38,13.9,8.82,13.5,25.3,-24.5
CCc1nc(CN2CCCC(NCc3ccc(C(N)=O)cc3)C2)no1 (stereo not given),-4.14,2.53,-1.56,9.52,2.93,1.14,-0.246,12.3,-0.493,1.27,-2.88
CCC(CNC(=O)c1ccc(Br)o1)N1CCc2ccccc2C1 (stereo not given),-2.45,-2.7,-0.754,2.18,2.51,-2.38,10.9,11.9,0.529,-4.88,-2.21
CCn1cc(CN2C[C@@H]3CCCN3C[C@@H]2CCSC)c(C)n1,-1.75,5.33,8.44,4.09,-4.53,2.1,8.37,3.9,3.19,6.41,0.13
O=C1CCCCN1Cc1cccc(NC(=O)N2CCSCC2)c1,-4.11,9.72,-6.98,26,2.43,8.83,12.1,8.32,6.32,12.8,-6.96
CCCNC(=O)CNc1cc(C(=O)N2CCSCC2)ccc1C,-4.74,5.48,-4.24,9.22,8.73,-4.39,7.28,2.79,5.21,11.1,-9.2
CC(C)(C)OC(=O)NC(C)(C)c1noc(CN2CCCCC2)n1,-5.9,8,-1.12,-1.61,-3.02,1.04,9.07,13.4,2.73,8.64,-7.41
Cc1cc(S(=O)(=O)N2CCC(S(C)(=O)=O)CC2)ccc1F,-4.08,5.2,6.02,4.37,-0.493,8.39,-2.96,14.6,4.23,11.5,-5.25

# — ChEMBL document CHEMBL3988442, “University of Dundee, Small-Polar-MMV Screening Library” (2021)
